# Compound activity: PubChem BioAssay, National Center for Advancing Translational Sciences (NCATS)
# Rows were chosen to be rich in hits. Some 3.2% of all compounds tested hit in one or more screens of this group.
# FBPA coupling cs: coupling enzyme interference in Giardia aldolase counter-screen; coupling enzyme system counterscreen, AmpLite Red fluorescence; activity change, negative = inhibition, % at 58.2 µM, hits read low; hit rate 0.67% among 290,000; AID 2472; in the data active = activity change below about -30%
#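 Compounds tested against the coupling enzymes alone at 57.5 uM final; readout was AmpLite Red fluorescence (525/598 nm) after 20 min at RT.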
# VDR inhibitor: vitamin D3 receptor (human) inhibition. P11473. AID 504847. VDR-SRC2-3 peptide fluorescence polarization, 2 h. Potency, µM, usual class: inhibitors. hit rate 0.93% among 400,000
#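 Two reagent solutions held at 4 deg C in the dark were dispensed, compounds pinned at 23 nl, and the mixture incubated 2 h at room temperature. Read-out: fluorescence polarization of VDR–SRC2-3 peptide binding.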
# USP1 inh: USP1/UAF1 (human) deubiquitinase inhibition; O94782; recombinant USP1/UAF1, Ub-Rhodamine cleavage fluorescence; Potency, µM (top dose mostly 57.1 µM), actives largely listed as inhibitors; hit rate 0.23% among 390,000; AID 743255; note: nearly all actives have a fitted effect of over 60% in size
#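 High-throughput fluorogenic screen: 1nM USP1/UAF1 complex, Ub-Rho substrate 150nM final, 50mM HEPES pH 7.8 with 0.5mM EDTA, 0.1 mg/ml BSA, 1mM TCEP and 0.01% Tween-20.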
# USP2a inh: blocks human ubiquitin-specific protease USP2a. O75604. USP2 core, Ub-CHOP2 coupled fluorogenic reporter, 485/531. Potency, µM (top dose mostly 38.3 µM), hits mostly inhibitors. hit rate 0.01% among 330,000. AID 463254
# Target sequence (O75604 whole entry, looked up): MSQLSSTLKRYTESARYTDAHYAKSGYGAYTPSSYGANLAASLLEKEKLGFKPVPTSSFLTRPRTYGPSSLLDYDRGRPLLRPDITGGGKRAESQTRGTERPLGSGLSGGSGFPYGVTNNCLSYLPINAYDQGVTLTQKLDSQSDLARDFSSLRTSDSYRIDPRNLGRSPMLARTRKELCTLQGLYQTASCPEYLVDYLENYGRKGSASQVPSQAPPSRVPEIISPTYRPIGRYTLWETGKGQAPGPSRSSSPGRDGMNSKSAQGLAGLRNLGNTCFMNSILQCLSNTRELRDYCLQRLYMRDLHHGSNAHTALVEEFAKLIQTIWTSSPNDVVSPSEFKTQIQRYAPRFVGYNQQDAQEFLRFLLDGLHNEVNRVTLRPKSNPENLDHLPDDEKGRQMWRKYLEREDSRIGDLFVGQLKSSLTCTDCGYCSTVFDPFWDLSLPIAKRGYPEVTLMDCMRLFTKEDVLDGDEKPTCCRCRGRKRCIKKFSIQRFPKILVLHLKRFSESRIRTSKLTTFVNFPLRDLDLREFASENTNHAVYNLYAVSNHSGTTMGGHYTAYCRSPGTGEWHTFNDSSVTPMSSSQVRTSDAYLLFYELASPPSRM
#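 Deubiquitinase activity read as fluorescence (485/531 nm) after Ub-CHOP2 cleavage activates the enterokinase reporter on its substrate; USP2 core 10nM, Ub-CHOP2 and substrate 25nM each, 30min compound preincubation then 60min RT; data normalized to NEM, curves fitted.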
# GALK inh: galactokinase (human) inhibition | Potency, µM (series often up to 57.5 µM), hits mostly inhibitors | Purified GALK, Kinase-Glo residual ATP luminescence | AID 1868 | hit rate 0.007% among 270,000 | P51570
#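 5 nM enzyme, 35 uM ATP, 100 uM galactose, 20 mM HEPES pH8.0, 5 mM MgCl2; 1 h RT; residual ATP by Kinase-Glo Plus luminescence, qHTS format.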
# PLK1 PBD inh: blocks phosphopeptide binding to human PLK1 polo-box domain; Plk1 PBD binding of FITC phosphopeptide, fluorescence polarization; Potency, µM, usual class: inhibitors; hit rate 2.8% among 360,000; note: series mostly up to about 57 µM; nearly all actives have a fitted effect of over 65% in size
# Numbers stand for hits; . = inactive; ? = inconclusive; / = no result given; ! = not active in a repeat. Unless noted, calls come from the whole dose curve; as a rule, active = well fitted curve in the direction sought with a large enough effect; inconclusive = small, poorly fitted or top-dose-only effect, or another doubt; inactive = no such curve, though single readings can be large; an effect the other way counts as inactive or inconclusive.
SMILES,FBPA coupling cs,VDR inhibitor,USP1 inh,USP2a inh,GALK inh,PLK1 PBD inh
COc1ccc(Cl)cc1NC(=S)Nc1ccccc1C,.,?,.,.,.,10.6µM
C=CCn1c(-c2cnn(-c3ccccc3)c2N)n[nH]c1=S,.,.,.,.,.,.
COc1cccc(NC(=O)CSC(N)=O)c1,.,22µM,.,.,.,.
Cc1ccccc1C(=O)Nc1cccc(NC(=O)c2ccc(C(C)(C)C)cc2)c1,/,50µM,.,/,/,/
COc1ccc(C)cc1NC(=O)CSc1ccc(-c2sc(C)nc2C)nn1,.,.,.,.,.,.
O=C(C=Cc1ccccc1)c1cccs1,/,56µM,.,/,/,.
CC(C)CC(=O)NNC(=S)Nc1ccc(S(N)(=O)=O)cc1,.,.,.,.,.,24µM
O=C(NC(=S)Nc1cccc2ncccc12)c1ccco1,.,.,.,.,.,.
Cc1c(C(=O)OCC(=O)NCc2ccco2)oc2ccccc12,/,.,.,.,/,.
Cc1nn(CC(=O)NC(C)C)c(C)c1[N+](=O)[O-],.,.,.,.,.,.
Cn1c(CN2CCOCC2)nc2cc(NC(=O)COc3ccccc3)ccc21,.,?,.,.,.,21µM
CCOC(=O)C1=NN(C(C)=O)C2(CC(=O)N(c3cccc(C)c3)C2=O)C1 (centres undefined),.,.,.,.,.,27µM
CCOC(=O)CSc1cccc2cccnc12,.,.,.,.,.,13.4µM
O=C(NC(NNc1ccc([N+](=O)[O-])cc1)(C(F)(F)F)C(F)(F)F)c1ccc(Cl)cc1,.,79.4µM,.,.,.,.
N#CC(C#N)=C1CCc2ccccc2N1,.,.,.,.,.,.
CC(CN1CCC(n2nccc2NC(=O)c2ccccc2Cl)CC1)c1ccccc1 (centres undefined),.,.,.,.,.,.
CCOC(=O)c1c(NC(=O)COC(=O)c2ccc(NC(=O)CC#N)cc2)sc(C(=O)NC)c1C,/,.,.,.,/,.
COc1ccc(OC)c(NC(=O)N2CCc3ccccc3C2)c1,/,.,.,.,.,.
Brc1cccc(OCCSc2ncccn2)c1,.,.,.,.,.,13.4µM
CCCn1c(N)c(C(=O)CN2CCc3ccccc3C2)c(=O)n(C)c1=O,.,.,.,.,.,.
CC(/C=C1\SC(=S)N(CCC(=O)Nc2ccccc2O)C1=O)=C\c1ccccc1,.,.,.,.,.,.
CCc1ccc(NC(=S)Nc2cccc3cnccc23)cc1,-49,?,?,.,.,.
Cc1cc(C)nc(SCC(=O)O)n1,.,.,.,.,.,.
Cc1ccc(N2C(=O)C3CCCN3C2=S)cc1 (centres undefined),.,.,.,.,.,13µM
O=C(Nc1ccc(S(=O)(=O)Nc2ncccn2)cc1)C1=NN(c2ccccc2)C(=O)CC1,.,?,.,.,/,.
SMILES,FBPA coupling cs,VDR inhibitor,USP1 inh,USP2a inh,GALK inh,PLK1 PBD inh
COC(=O)CCC(=O)OC1(C)C(=O)C=C2C=C(C3CC3)N(Cc3ccc(OC)cc3)C=C2C1=O (centres undefined),-45!,.,?,.,.,.
CCC(C)C(=O)Nc1nnc(CCc2ccccc2)s1 (centres undefined),.,?,.,.,.,24µM
COC(=O)c1ccc(NC(=O)CSc2ccccc2)cc1,.,50.1µM,.,.,.,21.2µM
CCc1ccc(N(CC(=O)NC2CCCC2)C(=O)CCC(=O)Nc2ccccn2)cc1,.,.,.,.,.,.
N#CC1=C(N)N(c2ccc(Br)cc2)C2=C(C(=O)CCC2)C1c1cccnc1 (centres undefined),-43.7,?,.,.,.,.
Cc1ccc(-n2c(N)c(C(N)=O)sc2=S)cc1,.,70.8µM,.,.,.,5.97µM
COc1ccccc1CCNC(=O)C(=O)c1cn(CC(=O)N2CCOCC2)c2ccccc12,/,?,.,.,.,24µM
O=C(O)c1ccc(OCCCCCCOC2CCCCO2)cc1 (centres undefined),.,?,.,.,.,27µM
CC1(OC(=O)c2ccco2)C(=O)C=C2C=C(c3ccc(C#N)cc3)OC=C2C1=O (centres undefined),.,.,/,/,/,/
CC/C=C\C/C=C\C/C=C\C/C=C\C/C=C\CCCCCC(=O)O,.,?,/,/,/,/
O=[N+]([O-])c1cccc(C(=S)N2CCN(c3ccccc3)CC2)c1,.,?,.,.,.,12µM
c1ccc2c(c1)C(=Nn1cnnc1)c1ccccc1-2,.,.,.,.,.,.
COc1ccccc1Nc1ncc(C(=O)N2CCC(C(N)=O)CC2)c2ccccc12,-34,.,.,.,.,.
CC1=NN(c2ccc(C(=O)O)c(N)c2)C(=O)C1,-36.8,.,.,.,.,.
CSc1ccccc1C(=O)C1CCCN(C(=O)CCc2cccnc2)C1 (centres undefined),.,.,.,.,.,.
CCOC(=O)C1=C(C#N)C(C(=O)OCC)c2ncccc21 (centres undefined),/,/,.,/,/,3.4µM
O=C(Nc1cccc(C(F)(F)F)c1)Nc1cc(Cl)ccc1C(=O)O,.,50.1µM,/,/,/,/
N#C/C(=C/c1cccn1-c1cccc(C(=O)O)c1)c1ccc(Cl)cc1,.,?,.,.,.,30µM
C=CCSc1nc(C)c(CC(=C)C)c(=O)[nH]1,.,.,.,.,.,.
CSc1ccc2c(c1)C(N1CCN(C)CC1)Cc1ccccc1S2 (centres undefined),.,50µM!,.,.,.,.
Cc1cccc(NC(=S)NNC(=O)c2ccco2)c1,.,.,.,.,.,.
CC(=O)Nc1cccc(C(=O)N/N=C/c2cccc(C)n2)c1,.,?,.,.,/,27µM
O=C1c2ccccc2C(=O)N1c1nccs1,/,.,.,/,/,.
O=C(O)c1cccc(Nc2ccc([N+](=O)[O-])c3nonc23)c1,.,.,.,.,.,.
CC(NC1=CC(=O)c2cccnc2C1=O)C(O)c1ccccc1 (centres undefined),/,?,5.6µM,/,/,?
Cc1nn(-c2ccccc2)c(Cl)c1/C=C(/CC(=O)O)c1nc2ccccc2s1,/,.,.,/,/,.
CCC12CN3CCN(CC(C3)/C1=N\NC(=O)c1ccc(F)cc1)C2,.,?,.,.,.,21µM
O=[N+]([O-])c1ccc2c(c1)OCCOCCOCCOCCOCCOCCO2,.,.,.,.,/,.
CCc1ccc(S(=O)(=O)Nc2cc(SCC(=O)O)c(O)c3ccccc23)cc1,-42,?,?,.,.,1.2µM
